# APE1 inh = blocks human APE1 abasic DNA cleavage. P27695. recombinant APE1, TAMRA/BHQ-2 abasic DNA cleavage fluorescence. Potency, µM (highest dose often 65.8 µM), most hits filed as inhibitors. actives 0.35% (n = 350,000). AID 2517; also: nearly all actives have a fitted effect of over 55% in size
#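 APE1 at 0.75 nM preincubated 15 min at room temperature with compound. Reaction then started with 50 nM double-stranded THF-abasic substrate labelled with TAMRA/BHQ-2, and 525/598 nm fluorescence read kinetically. Activity taken as third-minus-first read difference, normalized to DMSO and NSC13755 controls.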
# FEN1 inhibitor = blocks human flap endonuclease 1. P39748. Recombinant FEN1 flap cleavage, fluorescence, 15 min. Potency, µM (titrated, usually from 114 µM), hits mostly inhibitors. actives 0.35% (n = 390,000); also: nearly all actives have a fitted effect of over 65% in size
#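 Recombinant FEN1 (10 nM) was preincubated with pin-transferred compounds for 15 min at room temperature, then flap DNA substrate (50 nM final) was added. Plates were read at 0 and 15 min, and normalized concentration–response data were fitted to a four-parameter Hill equation.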
# BLM helicase inh = Bloom syndrome helicase (human) inhibition. P54132. recombinant BLM DNA unwinding, fluorescence dequenching. Potency, µM (doses to about 56.1 µM), hits mostly inhibitors. actives 0.2% (n = 350,000); also: nearly all actives have a fitted effect of over 35% in size
# WRN helicase inh = blocks human WRN helicase | Potency, µM (doses to about 114 µM), most hits filed as inhibitors | actives 0.46% (n = 360,000) | WRN helicase unwinding, fluorescent forked duplex, kinetic | AID 651768 | Q14191; also: nearly all actives have a fitted effect of over 55% in size
# Target sequence (Q14191 whole entry, looked up): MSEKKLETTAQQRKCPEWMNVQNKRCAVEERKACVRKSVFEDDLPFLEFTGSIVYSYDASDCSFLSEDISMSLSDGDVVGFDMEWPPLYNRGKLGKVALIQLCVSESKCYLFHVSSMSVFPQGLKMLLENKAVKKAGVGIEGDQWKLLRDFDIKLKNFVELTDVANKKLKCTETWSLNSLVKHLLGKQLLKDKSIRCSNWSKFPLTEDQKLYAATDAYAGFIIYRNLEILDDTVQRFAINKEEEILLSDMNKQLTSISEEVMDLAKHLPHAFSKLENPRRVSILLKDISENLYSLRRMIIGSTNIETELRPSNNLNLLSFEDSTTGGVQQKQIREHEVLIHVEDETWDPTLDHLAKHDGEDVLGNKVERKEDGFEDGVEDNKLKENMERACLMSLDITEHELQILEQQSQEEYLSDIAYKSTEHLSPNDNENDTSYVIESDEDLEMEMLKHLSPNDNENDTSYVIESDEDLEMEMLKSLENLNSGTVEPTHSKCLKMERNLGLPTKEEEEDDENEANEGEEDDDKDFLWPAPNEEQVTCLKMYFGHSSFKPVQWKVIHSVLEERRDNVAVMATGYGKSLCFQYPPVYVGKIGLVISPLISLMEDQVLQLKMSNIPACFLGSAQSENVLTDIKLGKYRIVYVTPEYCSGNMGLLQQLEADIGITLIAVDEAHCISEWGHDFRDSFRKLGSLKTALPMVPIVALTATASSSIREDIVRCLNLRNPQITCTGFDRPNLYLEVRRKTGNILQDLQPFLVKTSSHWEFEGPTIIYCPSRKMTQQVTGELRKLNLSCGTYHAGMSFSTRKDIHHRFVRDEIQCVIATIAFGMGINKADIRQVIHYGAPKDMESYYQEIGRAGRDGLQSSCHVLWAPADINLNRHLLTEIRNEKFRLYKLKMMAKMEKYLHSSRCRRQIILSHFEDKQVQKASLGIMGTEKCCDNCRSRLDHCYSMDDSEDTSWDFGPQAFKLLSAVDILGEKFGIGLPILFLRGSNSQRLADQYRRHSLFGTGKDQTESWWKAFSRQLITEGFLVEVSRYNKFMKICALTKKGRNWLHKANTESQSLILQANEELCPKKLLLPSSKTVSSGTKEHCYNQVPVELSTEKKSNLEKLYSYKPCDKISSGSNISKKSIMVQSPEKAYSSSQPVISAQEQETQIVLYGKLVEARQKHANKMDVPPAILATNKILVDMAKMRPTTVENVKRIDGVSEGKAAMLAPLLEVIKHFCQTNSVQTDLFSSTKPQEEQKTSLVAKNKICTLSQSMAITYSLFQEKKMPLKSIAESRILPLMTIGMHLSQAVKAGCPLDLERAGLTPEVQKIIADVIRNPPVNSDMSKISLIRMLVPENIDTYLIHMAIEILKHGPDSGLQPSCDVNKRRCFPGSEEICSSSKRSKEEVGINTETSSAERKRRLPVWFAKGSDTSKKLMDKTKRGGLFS
#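 Primary qHTS, 1536-well format. 20 nM WRN + compound, 15 min RT; start with 100 nM forked fluorophore/quencher duplex, 2 mM ATP (final); kinetic read ex 525/em 598 nm.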
# RECQ1 helicase = RECQ1 (human) helicase inhibition; actives 0.54% (n = 240,000); RECQ1 DNA unwinding, red fluorescence kinetic read; Potency, µM (titrated, usually from 57.3 µM), usual class: inhibitors; also: nearly all actives have a fitted effect of over 30% in size
#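 50 nM RECQ1T1 preincubated 15 min with compound in Tris pH 8.0 buffer with MgCl2, DTT, Tween-20 and 2.5 ug/ml poly(dI-dC); started with 200 nM TAMRA/BHQ-2 forked duplex and 2 mM ATP. Unwinding read as fluorescence (525/598 nm), two reads 2 h apart.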
# A number is an active result; i = inactive; ? = inconclusive; nt = no result shown; ! = not active in a repeat; [ ] = dose if it differs, or a comment. Shown are actives, neighbours in structure and some others; about 0.87% of the full set was active somewhere. Calls follow the shape of the dose curve; as a rule, active = well fitted curve in the direction sought with a large enough effect; inconclusive = small, poorly fitted or top-dose-only effect, or another doubt; inactive = no such curve, though single readings can be large; an effect the other way counts as inactive or inconclusive.
SMILES,APE1 inh,FEN1 inhibitor,BLM helicase inh,WRN helicase inh,RECQ1 helicase
O=C1N(Cc2ccccc2)CC2(Br)COCOC12O (centres undefined),nt,i,nt,18µM,nt
CCCCc1ccc(CC(=O)NO)cc1,nt,i,nt,nt,nt
CCOc1ccc(NC(=O)Cn2c(=O)c(CNc3ccc(OC)cc3)cc3ccc(OC)cc32)cc1,nt,i,i,nt,nt
COc1ccc(-[n+]2c(C)cc(/C=C3\Sc4ccccc4N3C)cc2C)cc1,i,22µM,i,?,i
CCOC(=O)C[n+]1c(C)sc2ccc(OC)cc21,i,i,i,50µM,i
COC(=O)c1ccc(CCc2cc(O)ccc2O)cc1,nt,i,nt,56µM,nt
CCOC(=O)N1CCC(NC(=O)c2cnn(-c3ccc(F)cc3)c2-n2cccc2)CC1,nt,i,i,nt,nt
Cc1ccccc1CC1(CO)CCCN(Cc2ccc(C#CC(C)(C)O)cc2)C1 (centres undefined),i,i,i,i,i
CCc1ccc(CNC(=O)C2CCCN(c3nn4cc(-c5ccc(F)cc5)nc4s3)C2)cc1 (centres undefined),nt,i,i,nt,nt
Cc1c2oc3c(C)ccc(C(=O)NC4C(=O)NC(C(C)C)C(=O)N5CCCC5C(=O)N(C)CC(=O)N(C)C(C(C)C)C(=O)OC4C)c3nc-2c(C(=O)NC2C(=O)NC(C(C)C)C(=O)N3CCCC3C(=O)N(C)CC(=O)N(C)C(C(C)C)C(=O)OC2C)c(N)c1=O (centres undefined),13µM,nt,nt,nt,3.2µM
CCOC(=O)CNC(=O)CSc1nnc(-c2ccco2)n1N,i,i,i,i,i
CCN(CC)CCOC(=O)c1ccc(NC(=O)CCCN2C(=O)S/C(=C/c3ccc(OC)cc3)C2=S)cc1,34µM,?,i,i,nt
CC1CCN(S(=O)(=O)c2ccc3c(ccn3CCC(=O)NCc3ccccc3F)c2)CC1,nt,i,i,nt,nt
Cc1ccc(C(=O)N/N=C/c2cccc(OC(=O)/C=C/c3ccco3)c2)cn1,14µM,i,i,i,?
CCOc1ccc(NC(=O)Cn2cc(C(=O)c3ccccc3)c(=O)c3cc(OC)ccc32)cc1,nt,i,i,nt,nt
CSCC[C@H](NC(=O)[C@H](CC(C)C)NC(=O)CNC(=O)[C@@H]1CCCN1C(=O)[C@H](Cc1ccccc1)NC(=O)[C@H](Cc1ccccc1)NC(=O)[C@H](CC(=O)O)NC(=O)[C@H](Cc1cnc[nH]1)NC(=O)[C@H](CCSC)NC(=O)[C@@H](N)CC(=O)O)C(N)=O,?,nt,i,nt,11µM
Nc1cc(C(=O)O)c(O)c(S(=O)(=O)O)c1,28µM,nt,nt,nt,i
N#CC(C#N)=C1C=CC=CN1/C(=C\c1ccco1)C(=O)c1ccc(Br)cc1,i,i,i,56µM,i
CCCc1cnc2c(c1SCC(=O)N1CCC(C)CC1)c(=O)n(C)c(=O)n2C,nt,i,i,nt,nt
CCCCOc1ccc(C(=O)Nc2cccc(-c3nc4cccnc4s3)c2)cc1,nt,i,i,nt,nt
C=CCN1C(=O)/C(=C2/C(=O)N(CC(=O)O)c3ccccc32)S/C1=N/c1nccs1,13µM,nt,i,nt,16µM
CCOc1cc(/C=C2\SC(=S)N(NS(=O)(=O)c3ccc(C)cc3)C2=O)ccc1O,nt,i,nt,50µM,nt
C#CCOCCOCCOCCNc1nc(N2CCN(C(=O)[C@H](Cc3cc4ccccc4[nH]3)n3cc([C@@H](N)CC(C)C)nn3)CC2)nc(N2CCN(C(=O)[C@H](Cc3cc4ccccc4[nH]3)n3cc([C@@H](N)CC(C)C)nn3)CC2)n1,i,i,22µM,i,?
Cc1cc(N=Nc2ccc(C)c(N=Nc3cc(C)c(N)cc3N)c2)c(N)cc1N,i,22µM,?,i[11.6 µM],i
O=c1c(C(c2ccccc2)c2c(O)sc3ccccc3c2=O)c(O)sc2ccccc12,i,i,?,i,32µM
SMILES,APE1 inh,FEN1 inhibitor,BLM helicase inh,WRN helicase inh,RECQ1 helicase
COc1cc(/C=C2\SC(=S)N(C(C(=O)O)c3ccccc3)C2=O)ccc1O (centres undefined),i,i,i,50µM,22µM
Cc1ccc2nc(Cl)c3cc(C(=O)NCCCN4CCC(C)CC4)sc3c2c1,nt,i,i,nt,nt
CCCC[n+]1c(/C=C/c2c(OC)cc(OC)cc2OC)ccc2ccccc21,nt,20µM,nt,nt,nt
CC(C)(C)n1ncc2c(=O)n(Cc3ccc(C#N)cc3)cnc21,i,i,nt,nt,nt
Cc1cccn2c(=O)c3cc(C(=O)NCc4ccco4)c(=N)n(C4CCCCC4)c3nc12,17µM,i,i,i,nt
COc1ccc(-c2nnc(Nc3ccc(OC)c(C(N)=O)c3)c3ccccc23)cc1,nt,?,i,nt,nt
Cc1ccc(N=Nc2ccc3ccccc3c2O)cc1,i,i,i,?,nt
N#CC1=C(N)Oc2cc(O)c(C=Nc3ccccc3)cc2C1c1ccccc1 (centres undefined),i,i,i,i,i
C#CCOCCOCCOCCNc1nc(N2CCN(C(=O)CCCCCCCCCCNC(=O)[C@H](CCCCN)n3cc(C[C@@H](C)CC)nn3)CC2)nc(N2CCN(C(=O)CCCCCCCCCCNC(=O)[C@H](CCCCN)n3cc(C[C@@H](C)CC)nn3)CC2)n1,nt,22µM,nt,50µM,nt
Cc1ccc(S(=O)(=O)N2[C@@H](c3ccc(C(C)(C)C)cc3)C(C(=O)O)=CC[C@H]2c2cccc(Cl)c2)cc1,i,i,nt,71µM,nt
N#CC(C#N)=C1C=CC=CN1/C(=C\c1ccco1)C(=O)c1ccccc1,i,i,i,18µM,i
CCCCCCCCCCCCCCCCCCNc1ccn(C2OC(COP(=O)(O)OCC3OC(n4cc(F)c(=O)[nH]c4=O)CC3O)C(O)C2O)c(=O)n1 (centres undefined),nt,?,nt,40µM,nt
C=CC[n+]1ccc2ccccc2c1C,i,i,i,i,i
Cc1ccc2nc3sc(C(=O)NCc4ccco4)c(N)c3cc2c1,i,i,i,i,i
O=C(NCCc1ccccc1)c1ccc2c(c1)N(Cc1ccccc1)C(=O)c1ccccc1S2=O (centres undefined),nt,i,i,nt,nt

# Compound activity as filed in PubChem.
